PubChem BioAssay
Unmarked numbers belong to inactive results.

assay: A549 lung cancer cell viability effects, profiling panel, resazurin fluorescence, 24 h, PK04 Diversity Set (AID 1171); conditions: higher = more signal, called active from +8 up or from −8 down; note: test concentration not given here

Row | Compound | z-score
1 | COc1cc(NN2C(C(O)c3cc(OC)c(OC)c(OC)c3)C=CC3C(=O)N(C)C(=O)C32)cc(OC)c1OC (centres undefined) | -0.4
2 | COc1cc(OC)c(C(O)C2C=CC3C(=O)N(Cc4ccccc4)C(=O)C3N2n2cnnc2)cc1Br (centres undefined) | -0.963
3 | C=CCC(OC(C)=O)[C@@H]1[C@@H](N(Cc2cc3ccccc3o2)C(=O)Cc2ccc(F)cc2)c2cc(OCCCO)ccc2N1C(=O)Cc1ccc2ccccc2c1 (some centres undefined) | 0.0336
4 | COc1ccc(CCNC(=O)[C@@H]2c3ccccc3C(=O)N(C3CCCCC3)[C@H]2c2ccc(CO)cc2)cc1 | 0.332
5 | C[N+](C)(C)CCCC[C@@H]1NC(=O)[C@@H]2C[C@H](C(=O)NCCCCCCN)[C@H](c3cccc(OCCO)c3)N2C1=O | -0.518
6 | O=C1C2C=CC(C(O)C3CC=CCC3)N(Nc3ccccc3)C2C(=O)N1c1ccccc1 (centres undefined) | -0.728
7 | O=C1C2C=CC(C(O)c3ccco3)N(Nc3ccccc3F)C2C(=O)N1c1ccccc1 (centres undefined) | 0.279
8 | COC(=O)c1c(CC[C@@H](CO)NC(=O)N2CCC[C@H]2Cn2cc(C3(O)CCCCC3)nn2)oc(C(C)=O)c1C(=O)OC | -0.168
9 | C=C(/C(=C/C[C@H](OC(=O)c1ccncc1)c1ccc(CO)o1)c1cnc2ccccc2c1)C(C)C | 0.208
10 | COCC(=C=CC[C@H](O)c1ccccc1OCCO)C[C@H](O)c1ccccn1 | -0.0836
11 | CC(C)c1ccc(NN2C(C(O)c3ccc(F)cc3)C=CC3C(=O)N(c4ccccc4)C(=O)C32)cc1 (centres undefined) | -0.12
12 | CO[C@H]1O[C@H](CO)[C@@H](OC(=O)Nc2ccc3c(c2)OCO3)[C@H](OC(=O)Nc2ccc3c(c2)OCO3)[C@@H]1OC(=O)Nc1ccc2c(c1)OCO2 | -0.333
13 | CCCNC(=O)[C@@H]1c2ccccc2C(=O)N(Cc2ccc(OC(F)(F)F)cc2)[C@H]1c1ccc(CO)cc1 | 0.285
14 | CCOC(=O)C[C@H]1[C@H](OC(=O)c2cc3ccccc3oc2=O)[C@@H](NC(=O)c2ccccc2)c2cc(OCCCO)ccc2N1C(=O)c1ccccc1 | -0.238
15 | CCCNC(=O)[C@@]1(C)c2ccccc2C(=O)N(c2ccc(C)cn2)[C@H]1c1ccc(CO)cc1 | -0.407
16 | CC(C)C(O)C1C=CC2C(=O)N(c3ccccc3)C(=O)C2N1Nc1ccccc1 (centres undefined) | 0.184
17 | CCCCC(CC)C(O)C1C=CC2C(=O)N(c3ccccc3)C(=O)C2N1Nc1ccc(C#N)cc1 (centres undefined) | 0.857
18 | COc1ccc(CCNC(=O)[C@@]2(Cc3ccccc3I)c3ccccc3C(=O)N(C3CCCCC3)[C@H]2c2ccc(CO)cc2)cc1 | -0.584
19 | [N-]=[N+]=Nc1ccccc1C[C@@]1(C(N)=O)N=C(c2ccc(OCCCO)cc2)O[C@@H]1c1ccccc1N=[N+]=[N-] | -0.385
20 | C=CCN1C(=O)[C@]2(CCS(=O)(=O)c3ccccc3)N=C(c3ccc(OCCCO)cc3)O[C@@H]2c2ccccc21 | -2.52
21 | NC(=O)NCC#Cc1ccc2c(c1)[C@]1(C(=O)N2)[C@H](c2ccccc2OCCO)N2[C@H](c3ccccc3)[C@H](c3ccccc3)OC(=O)[C@H]2[C@@H]1C(=O)O | 1.73
22 | NCCCCCNC(=O)[C@H]1C[C@H]2C(=O)N3CCC[C@H]3C(=O)N2[C@H]1c1cccc(OCCO)c1 | -0.845
23 | COc1ccc([Si](C)(C)[C@@H]2[C@@H](CCO)O[C@]3(C(=O)N(Cc4cccc(NC(=O)[C@H](C)O)c4)c4ccccc43)[C@H]2C)cc1 | -5.11
24 | CCCCN1CC=CC23O[C@@H]4/C=C\CCCOC(=O)C4[C@H]2C(=O)N(CCO)[C@@H]3C1=O (some centres undefined) | -0.688
